From PubChem
Rows were chosen to be rich in hits. Some 4.5% of all compounds tested hit in one or more screens of this group.
hcDAF-12 act – H. contortus DAF-12 nuclear receptor activators, primary screen, cell-based, luminescence, HEK293, lit1-tk-luc reporter; HEK293 hcDAF-12 lit1-tk-luc reporter; 0% DMSO, 100% Δ7-dafachronic acid; activation, % at 6.8 µM; 370,000 compounds, 1.4% hits; AID 652067, 2013;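 active = activation above the mean of all tested compounds plus 3 SD, cut at about 5.5% in these data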;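 note: 100% = response to 3 µM Δ7-dafachronic acid high control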
hgDAF-12 ag – H. glycines DAF-12 receptor agonists, primary screen, cell-based, luminescence, HEK293, GAL4 fusion, UAS-luciferase; HEK293 GAL4-hgDAF12 UAS-luciferase reporter, agonist luminescence; normalized to butyrate control; 370,000 compounds, 1.8% hits; Nuclear hormone receptor DAF-12 (Heterodera glycines), GAL4 fusion; activation, % at 6.8 µM; AID 687014, 2013;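 active = activation above a cutoff set at the mean of all screened compounds plus 3 SD, cut at about 10% in these data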;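 note: 0% = DMSO wells and 100% = sodium butyrate wells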
GAA850 FXN act – FXN promoter activators, primary screen, cell-based, luciferase luminescence, HEK293 lucGAA850. HEK293 lucGAA850 FXN promoter luciferase reporter, 24 h; percent of 10 µM SAHA response. 360,000 compounds, 0.56% hits. activation, % at 6 µM;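 active = activation above the average of all compounds screened plus 3 SD, cutoff fixed separately per campaign, cut at about 7.5% in these data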;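 note: 0% = DMSO wells and 100% = 10 µM SAHA wells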
DAX1 inh-1 – DAX1 (NR0B1) inhibitors, primary screen, cell-based, HEK293, Gal4-DAX1, luciferase luminescence. Nuclear receptor subfamily 0 group B member 1 (Homo sapiens), P51843. HEK293 Gal4-DAX1 luciferase reporter. inhibition, % at 6.75 µM. 340,000 compounds, 0.99% hits. AID 504766, 2011;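 active = inhibition above the mean over all tested compounds plus 3 SD, cut at about 4.2% in these data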;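 note: 0% = DAX1-transfected cells with DMSO and 100% = empty-vector control cells with DMSO; inhibition shows as a rise in luminescence from relieved DAX1 repression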
Target sequence (P51843 207-470 limits assumed): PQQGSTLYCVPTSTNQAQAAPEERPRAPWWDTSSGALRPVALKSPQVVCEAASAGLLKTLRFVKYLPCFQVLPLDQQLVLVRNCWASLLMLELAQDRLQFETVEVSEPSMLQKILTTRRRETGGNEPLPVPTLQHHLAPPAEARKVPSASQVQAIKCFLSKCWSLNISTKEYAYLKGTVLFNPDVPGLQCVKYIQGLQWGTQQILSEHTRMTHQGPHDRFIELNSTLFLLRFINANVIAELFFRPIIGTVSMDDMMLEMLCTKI
DAX1 inh-2 – DAX1 (NR0B1) inhibitors on StAR promoter, primary screen, cell-based, luminescence, SF-1 (NR5A1), full-length DAX-1; HEK293T StAR-luciferase reporter, SF-1/DAX-1 repression relief; inhibition, % at 6.8 µM; 370,000 compounds, 1.1% hits; AID 652010, 2013;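 active = inhibition above the mean over all tested compounds plus 3 SD, cut at about 3.6% in these data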;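 note: 0% = DAX-1 cells with DMSO and 100% = cells lacking DAX-1 with DMSO; higher inhibition means more luminescence from relief of DAX-1 repression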
ssDAF-12 act – S. stercoralis DAF-12 nuclear receptor activators, primary screen, cell-based, luminescence, HEK293, GRIP1 co-expression, lit1-tk-luc; Nuclear hormone receptor DAF-12 (Strongyloides stercoralis); HEK293 ssDAF-12/GRIP1 lit1-tk-luc reporter; % of 3 µM dafachronic acid response; activation, % at 6.8 µM; 370,000 compounds, 1% hits; AID 652126, 2013;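 active = activation above the mean over all tested compounds plus 3 SD, cut at about 0.9% in these data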;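 note: 0% = DMSO-only wells and 100% = 3 µM delta7-dafachronic acid wells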
GAA30 counter – GAA30 FXN promoter activators, confirmation, counter-screen for GAA850 frataxin promoter activator project, cell-based, luminescence, HEK293, lucGAA30, triplicate; AID 588350, 2011; HEK293 lucGAA30 FXN promoter luciferase, 24 h; DMSO = 0%, 5 µM ipriflavone = 100%; activation, % at 6 µM; shares compounds with GAA850 FXN act; 1,900 compounds, 66% hits;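 active = mean activation above the mean of solvent-only control wells plus 3 SD, cut at about 22% in these data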;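 note: counterscreen of GAA850 promoter hits where activity marks nonselective or luminescence artifacts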
FXN GAA850 conf – FXN GAA850 promoter activators in reporter cells, confirmation, cell-based, luminescence, HEK293 lucGAA850, triplicate. shares compounds with GAA850 FXN act. HEK293 lucGAA850 FXN promoter luciferase reporter, 24 h; 100% = activation by SAHA. activation, % at 6 µM. 1,900 compounds, 86% hits. AID 588351, 2011;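 active = mean activation above a set limit taken from the primary screen, cut at about 8% in these data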;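 note: 0% = DMSO wells and 100% = 10 µM SAHA wells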
Numbers without * were called inactive; x = not tested or not shown.

SMILES	hcDAF-12 act	hgDAF-12 ag	GAA850 FXN act	DAX1 inh-1	DAX1 inh-2	ssDAF-12 act	GAA30 counter	FXN GAA850 conf
CCn1c2ccccc2c2cc(NC(=O)CSc3nnc(-c4ccc(OC)c(OC)c4)n3N)ccc21	-0.1	1.1	2.4	-1.2	0.8	-1.5	x	x
CC1(C)C=Cc2c(ccc3c2OC[C@H](c2ccc(O)cc2O)C3)O1	0.9	3.2	4.2	2.0	-0.2	-0.6	x	x
O=C(Cc1ccccc1)NCCc1c[nH]c2ccccc12	0.9	-1.9	0.5	0.1	0.2	-0.9	x	x
O=C(Cn1ncc(Cl)c(Cl)c1=O)N1CCN(S(=O)(=O)c2ccc3ccccc3c2)CC1	-2.6	-6.5	9.7*	-0.2	-0.7	-2.0	-63.0	16.4*
CCOC(=O)CN1C(=O)S/C(=C/C=C/c2ccc(N(C)C)cc2)C1=O	-0.5	2.8	8.0*	-1.8	1.1	-0.8	77.6*	33.8*
Cc1ccc(-c2nnc(SCC(=O)Nc3ccc4c(c3)OCCO4)n2-c2ccc(Cl)cc2)cc1	-1.9	-2.0	x	x	0.9	-0.8	x	x
CCOc1ccc2nc(NC(=O)CN3CCN(CC)CC3)sc2c1	0.1	4.4	1.2	-0.1	0.1	-0.9	x	x
CC(C)n1cnc2c(Nc3cccc(Cl)c3)nc(NCCCO)nc21	-2.6	-2.9	8.7*	-2.3	-1.8	-2.3	53.5*	15.4*
C[C@H](NC(=O)C[C@@H]1C[C@@H]2c3cc(NC(=O)C4CCC4)ccc3O[C@@H]2[C@@H](CO)O1)c1ccccc1	-1.7	1.2	x	x	-1.5	-1.2	x	x
COc1ccc(Cn2nnc3c(=O)[nH]c(C(=O)NCCc4ccc(F)cc4)nc32)cc1OC	-3.6	1.8	19.7*	1.1	-0.6	-1.5	8.6	9.0*
C=CCOC(=O)C1=C(C)NC(C)=C(C(=O)OCC=C)C1c1cn(-c2ccccc2)nc1-c1ccco1	-0.6	1.9	12.9*	-1.3	0.2	-0.7	10.6	4.6
COc1ccc2c(CN(Cc3ccccc3)Cc3ccccc3)cc(=O)oc2c1	-1.3	1.5	x	x	-0.7	-1.1	x	x
COc1ccccc1NC(=O)c1sc2ncn(CC(=O)Nc3ccccc3)c(=O)c2c1C	-0.7	-0.6	13.3*	-0.3	-0.3	-0.6	-4.1	0.0
O=C(CSc1nnc(NC(=O)c2c(F)cccc2F)s1)Nc1ccc(F)cc1	1.5	3.5	1.2	2.4	1.5	-1.3	x	x
CC(C)(C)NC(=O)CON=C1c2ccccc2-c2ccccc21	-4.9	0.2	-0.9	-1.8	0.1	-1.9	x	x
Brc1ccc2c(c1)-c1ccccc1C1=NCCN12	-1.0	2.6	23.9*	-0.3	0.1	-1.1	11.2	130.1*
CCCCn1nnc(NC(=O)c2cc3ccccc3o2)n1	1.6	6.4	8.4*	1.4	0.6	-0.3	82.1*	26.4*
Cc1cc(C(=O)CSc2nc(N)cc(N)n2)c(C)n1C1CC1	1.4	2.6	1.6	0.6	-0.7	-0.7	x	x
